Laboratory results: PubChem BioAssay
Unmarked numbers belong to inactive results. For some of these results: Entries with a potency or affinity are not part of this list. Active and inactive are the calls of the source. Unless noted, the rule behind the calls is not given here.

Assays:
[1] = antimalarial activity against Dd2 strain (AID 2302;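 active = growth inhibition above 50% at the single 2 µM test dose, taken to imply half-maximal potency below 2 µM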;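 note: 0% = DMSO untreated growth and 100% = chloroquine plus artemisinin killed control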); settings: P. falciparum Dd2 in RBCs, LDH growth readout, 72 h; at 2 µM; stronger effect = higher value
[2] = HepG2 cytotoxicity, primary screen, cytotoxicity control for P. falciparum antimalarial project, cell-based, ATP luminescence (AID 2303;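 active = inhibition above 50%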;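 note: 0% = DMSO wells and 100% = digitonin-killed cells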); settings: HepG2 viability, 24-48 h, at 10 µM, stronger effect = higher value
[3] = target: L-lactate dehydrogenase (Plasmodium falciparum (isolate CDC / Honduras)) (UniProt Q27743); assay: PfLDH activity inhibition – cell lysate, 3D7 strain, counter-screen for P. falciparum growth inhibition project (AID 2304);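 note: 0% = vehicle and 100% = reference inhibitor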; settings: P. falciparum 3D7 crude extract, LDH APAD/NBT absorbance; at 2 µM; stronger effect = higher value
[4] = inhibition of 3D7 malaria parasite growth – strain 3D7 (AID 2306);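 note: 0% = DMSO wells and 100% = chloroquine plus artemisinin control wells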; settings: P. falciparum 3D7 erythrocytic growth, LDH absorbance, 72 h; at 2 µM; stronger effect = higher value
[5] = target: Calcium-dependent protein kinase 1 (Plasmodium falciparum (isolate 3D7)) (UniProt P62344); assay: PfCDPK1 kinase inhibitors, biochemical, TCAMS library (AID 1159585; cut-off not given, nearly all actives have IC50 up to about 0.98 µM;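 note: inhibitors leave more ATP so luminescence rises with inhibition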); settings: recombinant PfCDPK1, Kinase-Glo ATP depletion luminescence
[6] = target: Plasmodium falciparum protein kinase 6 (PK6, PF3D7_1337100) (UniProt Q8IDW1); assay: PfPK6 kinase inhibitors, biochemical, TCAMS library (AID 1159586); settings: recombinant PfPK6, Kinase-Glo ATP depletion luminescence
[7] = target: Protein kinase 7 (PK7), Plasmodium falciparum 3D7 (PF3D7_0213400) (UniProt Q7YTF7); assay: inhibition of Plasmodium PK7 catalytic activity – biochemical, TCAMS antimalarial set, Kinase-Glo luminescence (AID 1159587); settings: recombinant PfPK7, Kinase-Glo ATP depletion luminescence
[8] = target: Calcium-dependent protein kinase 4 (Plasmodium falciparum (isolate 3D7)) (UniProt Q8IBS5); assay: PfCDPK4 kinase inhibitors, biochemical, TCAMS library (AID 1159588; cut-off not given, nearly all actives have IC50 up to about 0.91 µM); settings: recombinant PfCDPK4, Kinase-Glo ATP depletion luminescence
Sequence of Calcium-dependent protein kinase 4 (Plasmodium falciparum (isolate 3D7)) (Q8IBS5 whole entry, looked up): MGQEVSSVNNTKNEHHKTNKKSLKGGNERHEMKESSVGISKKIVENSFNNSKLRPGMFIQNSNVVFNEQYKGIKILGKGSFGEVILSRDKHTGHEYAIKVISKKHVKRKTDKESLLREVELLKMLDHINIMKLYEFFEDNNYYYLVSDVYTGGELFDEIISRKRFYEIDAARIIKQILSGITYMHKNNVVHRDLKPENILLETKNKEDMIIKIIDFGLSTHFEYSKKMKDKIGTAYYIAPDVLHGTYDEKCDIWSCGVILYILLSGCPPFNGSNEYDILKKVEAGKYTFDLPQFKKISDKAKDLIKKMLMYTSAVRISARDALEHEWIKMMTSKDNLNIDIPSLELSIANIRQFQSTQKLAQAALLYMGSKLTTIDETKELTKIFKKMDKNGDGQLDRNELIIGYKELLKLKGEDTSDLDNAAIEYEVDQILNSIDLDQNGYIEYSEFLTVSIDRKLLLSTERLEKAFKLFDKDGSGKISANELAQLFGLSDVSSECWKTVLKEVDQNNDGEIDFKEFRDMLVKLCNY

Sequence of L-lactate dehydrogenase (Plasmodium falciparum (isolate CDC / Honduras)) (Q27743 whole entry, looked up): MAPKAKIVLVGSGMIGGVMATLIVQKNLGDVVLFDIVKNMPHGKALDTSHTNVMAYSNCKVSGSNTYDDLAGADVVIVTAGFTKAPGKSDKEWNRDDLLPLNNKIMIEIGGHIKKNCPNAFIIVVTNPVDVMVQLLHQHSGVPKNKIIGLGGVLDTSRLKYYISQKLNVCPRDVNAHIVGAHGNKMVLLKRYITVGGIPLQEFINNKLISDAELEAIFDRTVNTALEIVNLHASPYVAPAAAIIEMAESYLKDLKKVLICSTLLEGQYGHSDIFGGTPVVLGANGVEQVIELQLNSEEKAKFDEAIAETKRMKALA
Sequence of Protein kinase 7 (PK7), Plasmodium falciparum 3D7 (PF3D7_0213400) (Q7YTF7 1-343): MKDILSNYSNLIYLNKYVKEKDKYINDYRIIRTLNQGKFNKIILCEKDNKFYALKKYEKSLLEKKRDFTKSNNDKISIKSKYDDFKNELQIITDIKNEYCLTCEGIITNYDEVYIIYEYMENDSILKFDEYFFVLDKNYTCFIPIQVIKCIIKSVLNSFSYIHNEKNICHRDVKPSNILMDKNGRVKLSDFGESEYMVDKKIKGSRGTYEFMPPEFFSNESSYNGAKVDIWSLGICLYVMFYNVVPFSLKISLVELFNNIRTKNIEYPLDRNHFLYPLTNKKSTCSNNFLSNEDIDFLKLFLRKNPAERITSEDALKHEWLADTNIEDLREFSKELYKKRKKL
Sequence of Calcium-dependent protein kinase 1 (Plasmodium falciparum (isolate 3D7)) (P62344 whole entry, looked up): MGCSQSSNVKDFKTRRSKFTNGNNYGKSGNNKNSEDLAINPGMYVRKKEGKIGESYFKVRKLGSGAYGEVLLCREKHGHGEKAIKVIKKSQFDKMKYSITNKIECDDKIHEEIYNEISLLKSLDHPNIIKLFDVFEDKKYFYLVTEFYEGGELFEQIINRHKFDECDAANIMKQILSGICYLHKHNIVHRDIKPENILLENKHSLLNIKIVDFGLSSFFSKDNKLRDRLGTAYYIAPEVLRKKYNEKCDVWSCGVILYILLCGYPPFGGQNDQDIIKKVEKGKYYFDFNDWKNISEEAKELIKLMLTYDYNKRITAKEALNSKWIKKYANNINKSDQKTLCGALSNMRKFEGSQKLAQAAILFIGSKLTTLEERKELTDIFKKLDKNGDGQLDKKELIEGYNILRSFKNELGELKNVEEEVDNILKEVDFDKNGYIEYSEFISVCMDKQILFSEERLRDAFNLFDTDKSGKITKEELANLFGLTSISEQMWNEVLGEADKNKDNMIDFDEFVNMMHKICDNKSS
Sequence of Plasmodium falciparum protein kinase 6 (PK6, PF3D7_1337100) (Q8IDW1 1-305): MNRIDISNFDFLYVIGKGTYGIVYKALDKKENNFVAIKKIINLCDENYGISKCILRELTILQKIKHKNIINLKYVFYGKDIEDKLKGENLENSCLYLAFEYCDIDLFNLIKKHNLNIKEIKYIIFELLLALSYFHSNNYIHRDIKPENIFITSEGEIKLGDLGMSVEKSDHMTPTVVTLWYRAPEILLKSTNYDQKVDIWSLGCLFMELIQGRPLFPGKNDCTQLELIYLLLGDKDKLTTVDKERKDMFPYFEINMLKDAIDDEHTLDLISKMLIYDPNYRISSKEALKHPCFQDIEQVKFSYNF

Row | Compound | growth inhibition [1] | inhibition [2] | inhibition [3] | growth inhibition [4] | outcome [5] | outcome [6] | outcome [7] | outcome [8]
1 | CC(CN1CCN(C)CC1)C(=O)Nc1ccc(-c2ccc(-c3nc4ccc(F)cc4[nH]3)cc2)cc1 (stereo not drawn) | 87% (active) | 19% | -5% | 101% (active) | inactive | inactive | inactive | inactive
2 | CC(C)CCN1CCCN(Cc2cccc(NC(=O)c3cc4ccccc4s3)c2)CC1 | 8% | 34% | 1% | 96% (active) | inactive | inactive | inactive | inactive
3 | O=S(=O)(NCCN1CCCC1)c1cccc(-c2ccc(CNC3Cc4ccccc4C3)cc2)c1 | 74% (active) | 79% (active) | -4% | 99% (active) | inactive | inactive | inactive | inactive
4 | COc1cc(NC(=O)c2sc(-c3ccc(Cl)cc3)cc2NC(=O)c2ccncc2)ccc1OCCN1CCCC1 | 100% (active) | 100% (active) | 3% | 100% (active) | inactive | inactive | inactive | inactive
5 | O=S(=O)(NCCN1CCCC1)c1ccc(-c2ccc(CNCc3ccsc3)cc2)cc1F | 40% | 27% | 0% | 96% (active) | inactive | inactive | inactive | inactive
6 | O=C(Nc1ccc(OC2CCN(Cc3ccc(F)cc3)CC2)c(Cl)c1)c1ccco1 | 95% (active) | 2% | -4% | 95% (active) | inactive | inactive | inactive | inactive
7 | CC(C)(C)c1ccc(NC(=O)c2ccc(CN3CCCN(Cc4ccsc4)CC3)cc2)cc1 | -1% | 50% (active) | -7% | 96% (active) | inactive | inactive | inactive | inactive
8 | O=C(NC(Nc1ccc([N+](=O)[O-])cc1)C(Cl)(Cl)Cl)c1ccc(Cl)cc1 (stereo not drawn) | 94% (active) | 21% | 4% | 98% (active) | inactive | inactive | inactive | inactive
9 | CCOC(=O)c1[nH]c(-c2ccc(Cl)cc2)nc1NC(=S)NCCCN1CCOCC1 | 33% | 22% | -4% | 92% (active) | inactive | inactive | inactive | inactive
10 | CCOc1cc(C(=O)NC2CCN(Cc3ccccc3)CC2)ccc1-c1nc2cc(Cl)c(F)cc2[nH]1 | 51% (active) | 13% | 4% | 101% (active) | inactive | inactive | inactive | inactive
11 | CC(C)C(=O)NC(c1ccc(Cl)cc1)c1ccc2cccnc2c1O (stereo not drawn) | 70% (active) | 53% (active) | 3% | 91% (active) | inactive | inactive | inactive | inactive
12 | Cc1ccc2c(-c3ccc([N+](=O)[O-])o3)cc(C)nc2c1 | 47% | 20% | 3% | 95% (active) | inactive | inactive | inactive | inactive
13 | CC(C)COc1ccc(Cl)cc1Cc1ccc(-c2nc3cc(F)c(F)cc3[nH]2)o1 | 96% (active) | 27% | 4% | 95% (active) | inactive | inactive | inactive | inactive
14 | NC(N)=NCCN(Cc1ccccc1)c1ccccc1 | 98% (active) | 8% | 3% | 100% (active) | inactive | inactive | inactive | inactive
15 | O=C(NCC1CCC1)c1cnc(Nc2cccc(Cl)c2)nc1N1CCC1 | 75% (active) | 21% | 2% | 98% (active) | inactive | inactive | inactive | inactive
16 | CCN1CCC(N(Cc2ccc(-c3ccc(C(F)(F)F)cc3)cc2)C(=O)Cn2c(CCc3cccc(F)c3F)cc(=O)c3ccc(OCc4ccccc4)cc32)CC1 | 86% (active) | 60% (active) | 3% | 102% (active) | inactive | inactive | inactive | inactive
17 | CC(C)CNCc1ccc(-c2cccc(CN(CCCN3CCN(C)CC3)C(=O)/C=C/c3ccccc3)c2)cc1 | 93% (active) | 43% | 0% | 95% (active) | inactive | inactive | inactive | inactive
18 | CC(Nc1nc(Nc2ccc(F)cc2)nc(SCC(N)=O)n1)c1ccccc1 (stereo not drawn) | 87% (active) | 14% | -2% | 90% (active) | inactive | inactive | inactive | inactive
19 | Cc1cccc2[nH]c(-c3ccc(-c4cccc(CNCCCNS(C)(=O)=O)c4)s3)nc12 | 19% | 20% | 2% | 99% (active) | inactive | inactive | inactive | inactive
20 | Cc1cc(C(=O)Nc2nc(-c3ccccn3)nc3ccsc23)no1 | 90% (active) | 44% | 0% | 98% (active) | inactive | inactive | inactive | inactive
21 | COc1cc(OC)cc(C(=O)Nc2nc(-c3ccccn3)cs2)c1 | 72% (active) | 47% | 1% | 97% (active) | inactive | inactive | inactive | inactive

Row | Compound | growth inhibition [1] | inhibition [2] | inhibition [3] | growth inhibition [4] | outcome [5] | outcome [6] | outcome [7] | outcome [8]
22 | COc1ccccc1CCNc1nc(C)cc(N[C@@H](CC(C)C)C(=O)Nc2ccccc2)n1 | 76% (active) | 16% | -2% | 101% (active) | inactive | inactive | inactive | inactive
23 | O=C(Nc1cccc(OCCN2CCCC2)c1)Nc1ccc(Cl)c(Cl)c1 | 22% | 3% | -5% | 98% (active) | inactive | inactive | inactive | inactive
24 | Cc1ccc(Cn2c(N3CCC(C(=O)NCc4ccccn4)CC3)nc3ccccc32)cc1 | 99% (active) | -8% | 8% | 100% (active) | inactive | inactive | inactive | inactive
25 | COc1ccc(OC)c(C=NNc2nc3ccccc3[nH]2)c1 | 28% | -6% | 7% | 99% (active) | inactive | inactive | inactive | inactive
26 | O=C(NCCCCN1CCC(c2ccc3c(c2OC(=O)c2ccc(NC(=O)c4ccc(Cl)cc4)cc2)CCCC3)CC1)c1ccc(NC(=O)c2ccc(Cl)cc2)cc1 | 99% (active) | 62% (active) | -2% | 101% (active) | inactive | inactive | inactive | inactive
27 | O=C(C=Cc1cccs1)Nc1ccc(-c2nc3ccccc3[nH]2)cc1 | 3% | -4% | 4% | 83% (active) | inactive | inactive | inactive | inactive
28 | Oc1ccc(Cl)cc1-c1cc(C(F)(F)F)nc(-c2ccccc2)n1 | 92% (active) | 20% | 3% | 99% (active) | inactive | inactive | inactive | inactive
29 | Cc1nnc(N2C(=N)SC(=Cc3ccc(-c4ccc(OC(F)(F)F)cc4)o3)C2=O)s1 | 58% (active) | 37% | -7% | 85% (active) | inactive | inactive | inactive | inactive
30 | CNCCNCc1cccc(-c2ccc(-c3nc4c(C)cccc4[nH]3)s2)c1 | 8% | 10% | -6% | 92% (active) | inactive | inactive | inactive | inactive
31 | COc1ccccc1C1CCN(Cc2csc(NC(=O)c3ccc(-c4ccc(C(F)(F)F)cc4)cc3)n2)CC1 | 23% | 62% (active) | -2% | 85% (active) | inactive | inactive | inactive | inactive
32 | NCC1CCCN1Cc1ccc(-c2ccc(-c3nc4ccc(C(F)(F)F)cc4[nH]3)cc2)cc1 (stereo not drawn) | 98% (active) | 35% | 3% | 101% (active) | inactive | inactive | inactive | inactive
33 | O=C(Nc1nccs1)c1cn(-c2ccccc2)nc1-c1ccc(Cl)s1 | 18% | 9% | 0% | 96% (active) | inactive | inactive | inactive | inactive
34 | COc1nc2c(CCN3CCC(NCc4ccc5c(c4)NC(=O)CO5)CC3)c(Cl)cnc2cc1F | 21% | 15% | 6% | 99% (active) | inactive | inactive | inactive | inactive
35 | O=C(Nc1cccc(-c2cccc(CN3CCCC3)c2)c1)c1cccc(Cl)c1 | 30% | 44% | -2% | 89% (active) | inactive | inactive | inactive | inactive
36 | Fc1ccc2nc(-c3cccc(-c4ccc(CN5CCN(c6cnccn6)CC5)cc4)c3)[nH]c2c1 | 31% | 19% | -4% | 96% (active) | inactive | inactive | inactive | inactive
37 | O=c1cc(NCCCNCc2cc3ccccc3s2)[nH]c2ccccc12 | -3% | 3% | -1% | 89% (active) | inactive | inactive | inactive | inactive
38 | CN(c1ccc2c(c1)nc(NC(=O)C1(c3cc(F)ccc3F)CC1)n2C)c1ccnc(Nc2cccc(CS(C)(=O)=O)c2)n1 | 46% | 42% | 6% | 89% (active) | inactive | inactive | inactive | inactive
39 | CCc1sc(-c2ccc(C(C)(C)C)cc2)nc1C(=O)NCCCN1CCCC1=O | 69% (active) | 0% | -5% | 84% (active) | inactive | inactive | inactive | inactive
40 | Cc1cc(NC(=O)Nc2ccc(I)c(OCCN(C)C)c2)ccc1Br | 42% | 18% | 4% | 101% (active) | inactive | inactive | inactive | inactive
41 | Oc1ccc2ccccc2c1CNCC1CCCCC1 | 93% (active) | -12% | -5% | 98% (active) | inactive | inactive | inactive | inactive
